Source: PubChem BioAssay (NCATS)
Calls of active or inactive are those of the source.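 Rule for the calls: active = compounds whose dose series gives a full or clear partial fitted curve of increased nuclear translocation; inconclusive = weak partial curve or effect only at the top dose; inactive = no dose-dependent translocation response.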

molecular target: Glucocorticoid receptor (Homo sapiens) (UniProt P04150); assay: GR-GFP Redistribution (AID 450); details: U2OS GR-GFP nuclear translocation, laser cytometry, 2 h; series mostly up to 20.6 µM
Sequence (P04150 whole entry, looked up): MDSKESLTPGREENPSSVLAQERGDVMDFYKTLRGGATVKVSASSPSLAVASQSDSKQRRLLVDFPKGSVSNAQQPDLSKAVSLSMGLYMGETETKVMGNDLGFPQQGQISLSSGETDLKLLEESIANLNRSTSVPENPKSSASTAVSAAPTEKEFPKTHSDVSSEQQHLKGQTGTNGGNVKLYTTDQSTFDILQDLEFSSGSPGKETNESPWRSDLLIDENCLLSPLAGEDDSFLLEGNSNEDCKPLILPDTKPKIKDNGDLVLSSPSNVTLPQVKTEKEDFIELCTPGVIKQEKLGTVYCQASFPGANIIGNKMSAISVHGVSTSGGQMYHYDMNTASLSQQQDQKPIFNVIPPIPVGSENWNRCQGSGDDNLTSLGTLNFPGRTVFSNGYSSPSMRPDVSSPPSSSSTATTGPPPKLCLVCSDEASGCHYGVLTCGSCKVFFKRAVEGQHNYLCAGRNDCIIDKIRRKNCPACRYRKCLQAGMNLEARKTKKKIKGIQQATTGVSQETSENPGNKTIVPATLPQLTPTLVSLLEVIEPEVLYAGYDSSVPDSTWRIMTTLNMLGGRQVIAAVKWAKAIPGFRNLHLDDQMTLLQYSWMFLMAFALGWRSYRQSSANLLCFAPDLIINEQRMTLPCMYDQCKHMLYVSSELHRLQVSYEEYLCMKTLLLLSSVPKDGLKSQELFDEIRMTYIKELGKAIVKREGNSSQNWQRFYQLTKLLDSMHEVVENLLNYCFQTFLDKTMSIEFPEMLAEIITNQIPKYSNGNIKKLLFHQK
Potency is the fitted concentration of half-maximal effect.

Potency, inactive:
CC(=NC1CCCC1)c1c(C)[nH]n(-c2nc3ccccc3s2)c1=O > 20.6 µM
Cc1ccc(-c2nnc(-c3ccccc3)o2)cc1Br > 20.6 µM
C[C@H](O)[C@@H]1C(=O)N2C(C(=O)O)=C(SCCN=CN)C[C@@H]12 > 20.6 µM
Cc1ccc(OCc2nnc(NC(=O)c3ccco3)s2)c(C)c1 > 20.6 µM
CCOC(=O)C1CCN(c2nc3ccccc3nc2C(C#N)C(=O)OC(C)C)CC1 (stereo not drawn) > 20.6 µM
COC(=O)[C@@H](NC(=O)c1cc(-c2ccccc2)nc2ccccc12)c1ccccc1 > 46 µM
O=C(O)C1CC=CCC1C(=O)N1CCN(c2nc(-c3ccccc3)c3ccccc3n2)CC1 (stereo not drawn) > 20.6 µM
OC1(C2(O)CC(c3ccccc3)ON2)CCCCC1 (stereo not drawn) > 20.6 µM
COCCCNc1nc2c(c(=O)[nH]c(=O)n2C)n1CC(O)COc1ccccc1 (stereo not drawn) > 20.6 µM
CN(C)C/C(Cl)=C(\Cl)c1ccccc1 > 20.6 µM
CC[C@]1(O)C[C@H]2CN(CCc3c([nH]c4ccccc34)[C@](C(=O)OC)(c3cc4c(cc3OC)N(C)[C@@H]3[C@](O)(C(=O)OC)[C@H](OC(C)=O)[C@]5(CC)C=CCN6CC[C@]43[C@@H]65)C2)C1 > 46 µM
CC1(C)Cc2c(C#N)c(OCC(=O)c3ccc(Cl)cc3)nc(-c3ccoc3)c2CO1 > 20.6 µM
C=CCNc1nc(N2CCOCC2)c(C#N)c2c1CN(C)CC2 > 20.6 µM
